PubChem BioAssay (NCATS)
Results filed as inconclusive are left out. The source made the active and inactive calls. Unless noted, calls come from the whole dose curve; as a rule, active = well fitted curve in the direction sought with a large enough effect; inconclusive = small, poorly fitted or top-dose-only effect, or another doubt; inactive = no such curve, though single readings can be large; an effect the other way counts as inactive or inconclusive.

Legend:
[1] = Inducers of the Endoplasmic Reticulum Stress Response (ERSR) in human glioma: Validation (AID 504836)
Procedure, shortened: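 Stably transfected U87-MG glioma cells carrying a GRP78-based luciferase sensor; 16 h compound incubation. Luminescence end-point read 10 min after Bright-Glo addition at room temperature.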

[2] = qHTS for Inhibitors of the Functional Ribonucleoprotein Complex (vRNP) of Lassa (LASV) Arenavirus: LASV Primary Screen - GLuc reporter signal (AID 1347082; calls by dose curve; tested in HEK293 reporter line; note: nearly all actives have a fitted effect of over 60% in size)
[3] = qHTS for Inhibitors of the Functional Ribonucleoprotein Complex (vRNP) of Lassa (LASV) Arenavirus: Viability assay - alamar blue signal for LASV Primary Screen (AID 1347083; calls by dose curve; tested in HEK293 reporter line; note: nearly all actives have a fitted effect of over 80% in size)
[4] = qHTS for Inhibitors of the Functional Ribonucleoprotein Complex (vRNP) of Lymphocytic Choriomeningitis Arenaviruses (LCMV): Viability assay - alamar blue signal for LCMV Primary Screen (AID 1347085; calls by dose curve; tested in HEK293 reporter line; note: nearly all actives have a fitted effect of over 80% in size)
[5] = target: Nucleoprotein (Lymphocytic choriomeningitis virus (strain Armstrong)) (UniProt P09992); test: qHTS for Inhibitors of the Functional Ribonucleoprotein Complex (vRNP) of Lymphocytic Choriomeningitis Arenaviruses (LCMV): LCMV Primary Screen - GLuc reporter signal (AID 1347086; calls by dose curve; note: nearly all actives have a fitted effect of over 70% in size)
Sequence of Nucleoprotein (Lymphocytic choriomeningitis virus (strain Armstrong)) (P09992 whole entry, looked up): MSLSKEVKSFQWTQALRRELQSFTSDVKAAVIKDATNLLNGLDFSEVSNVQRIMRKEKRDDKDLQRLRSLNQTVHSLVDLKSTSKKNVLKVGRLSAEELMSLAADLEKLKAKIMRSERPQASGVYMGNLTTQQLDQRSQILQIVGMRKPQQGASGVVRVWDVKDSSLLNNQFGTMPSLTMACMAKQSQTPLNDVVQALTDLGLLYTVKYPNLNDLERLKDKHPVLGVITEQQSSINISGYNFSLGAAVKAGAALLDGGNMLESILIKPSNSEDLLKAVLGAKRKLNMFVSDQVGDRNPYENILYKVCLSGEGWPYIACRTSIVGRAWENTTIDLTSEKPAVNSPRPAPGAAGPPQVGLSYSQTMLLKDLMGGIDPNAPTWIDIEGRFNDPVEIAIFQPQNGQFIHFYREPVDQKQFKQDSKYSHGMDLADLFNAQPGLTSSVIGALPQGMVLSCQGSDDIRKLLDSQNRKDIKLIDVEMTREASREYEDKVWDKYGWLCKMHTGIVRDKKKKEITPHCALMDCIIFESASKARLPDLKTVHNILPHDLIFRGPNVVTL

[6] = target: Alpha-galactosidase (Coffea arabica) (UniProt Q42656); test: Counterscreen for Glucocerebrosidase Inhibitors: qHTS Assay for Coffee Bean alpha-Galactosidase at pH 4.5 (AID 957)
Sequence of Alpha-galactosidase (Coffea arabica) (Q42656 whole entry, looked up): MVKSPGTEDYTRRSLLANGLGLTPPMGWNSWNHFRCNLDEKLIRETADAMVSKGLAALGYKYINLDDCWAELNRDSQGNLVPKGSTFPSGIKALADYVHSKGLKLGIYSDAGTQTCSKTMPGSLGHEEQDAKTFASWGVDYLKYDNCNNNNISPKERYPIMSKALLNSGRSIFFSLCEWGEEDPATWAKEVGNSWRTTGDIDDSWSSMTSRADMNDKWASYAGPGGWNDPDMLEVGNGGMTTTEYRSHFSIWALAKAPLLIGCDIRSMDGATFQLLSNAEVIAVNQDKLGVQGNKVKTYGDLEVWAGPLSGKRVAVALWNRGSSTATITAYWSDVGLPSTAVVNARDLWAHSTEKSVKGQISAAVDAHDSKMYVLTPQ
Procedure, shortened: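 Enzyme is added first (2 nM final), then compounds titrated from 0.7 nM to 77 uM, then 80 uM 4-methylumbelliferyl alpha-D-galactopyranoside; after 20 min at room temperature a pH 10 NaOH/glycine stop precedes fluorescence reading at 365/440 nm.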

[7] = target: Alpha-galactosidase (Coffea arabica) (UniProt Q42656); test: Counterscreen for Glucocerebrosidase Inhibitors: qHTS Assay for Coffee Bean alpha-Galactosidase at pH 5.9 (AID 998)
Procedure, shortened: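 Enzyme 2 nM + cpd (0.7 nM–77 uM titration) + 4-MU-alpha-Gal 80 uM, pH 5.9 citrate/Tween-20, RT 20 min, NaOH/glycine stop pH 10, fluor 365/440. Normalized to no-enzyme and full-activity controls; Hill-fit AC50.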

[8] = Validation screen for inhibitors of Lassa infection (AID 463096; calls by dose curve)
[9] = target: M-phase phosphoprotein 8 (Homo sapiens) (UniProt Q99549); test: qHTS Validation Assay for Inhibitors for MPP8 Chromodomain Interactions with Methylated Histone Tails (AID 488949);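 note: AlphaScreen signal from MPP8 chromodomain bound to biotinylated H3K9me3 peptide; top concentration of the series differs between compounds; nearly all actives have a fitted effect of over 55% in size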
Sequence of M-phase phosphoprotein 8 (Homo sapiens) (Q99549 whole entry, looked up): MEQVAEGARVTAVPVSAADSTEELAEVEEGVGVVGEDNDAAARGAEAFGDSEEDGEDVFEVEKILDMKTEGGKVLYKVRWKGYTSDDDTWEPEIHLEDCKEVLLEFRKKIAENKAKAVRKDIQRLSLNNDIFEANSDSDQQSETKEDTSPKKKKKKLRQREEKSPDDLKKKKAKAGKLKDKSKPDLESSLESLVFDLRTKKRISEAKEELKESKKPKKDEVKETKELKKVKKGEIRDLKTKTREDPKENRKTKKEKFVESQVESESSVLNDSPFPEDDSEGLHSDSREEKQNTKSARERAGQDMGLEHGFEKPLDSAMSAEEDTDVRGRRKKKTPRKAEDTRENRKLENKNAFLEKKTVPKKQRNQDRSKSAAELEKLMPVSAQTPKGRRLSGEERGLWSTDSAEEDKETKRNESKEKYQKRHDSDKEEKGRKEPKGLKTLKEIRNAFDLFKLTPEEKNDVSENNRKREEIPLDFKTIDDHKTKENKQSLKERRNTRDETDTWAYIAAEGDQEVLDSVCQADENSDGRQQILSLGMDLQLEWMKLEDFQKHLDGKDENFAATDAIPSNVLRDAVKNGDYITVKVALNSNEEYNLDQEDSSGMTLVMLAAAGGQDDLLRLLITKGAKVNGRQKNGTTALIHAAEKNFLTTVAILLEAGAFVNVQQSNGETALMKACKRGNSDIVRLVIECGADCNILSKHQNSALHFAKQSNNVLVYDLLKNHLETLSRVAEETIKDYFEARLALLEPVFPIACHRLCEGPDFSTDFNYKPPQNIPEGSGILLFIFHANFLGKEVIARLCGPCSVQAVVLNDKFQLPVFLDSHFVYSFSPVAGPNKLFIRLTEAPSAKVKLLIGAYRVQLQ
Procedure, shortened: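 MPP8 (50 nM) was preincubated with biotinylated H3(1-18)K9me3 peptide (50 nM) in PBS pH 7.4, 0.01% Tween-20 for 30 min at room temperature, then with compounds for 30 min; binding was detected by AlphaScreen.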

[10] = target: Ubiquitin carboxyl-terminal hydrolase 2 (Homo sapiens) (UniProt O75604); test: qHTS Validation Assay for Inhibitors of Ubiquitin-specific Protease USP2a Using CHOP2 as the Reporter (AID 463106); note: potency is the fitted concentration of half-maximal effect
Procedure, shortened: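 Fluorescence read-out at Ex 485nm/Em 531nm after 60min RT, following addition of 25nM Ub-CHOP2 plus 25nM reporter substrate to USP2 core (10nM) pretreated 30min with compound. Data normalized to NEM full inhibition; concentration-response curves fitted.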

[11] = target: DNA polymerase III PolC-type (Bacillus subtilis (strain 168)) (UniProt P13267); test: qHTS Validation Assay for the Inhibitors of DNA Replication in Gram-Positive Bacteria (AID 485295); note: potency is the fitted concentration of half-maximal effect
Sequence of DNA polymerase III PolC-type (Bacillus subtilis (strain 168)) (P13267 whole entry, looked up): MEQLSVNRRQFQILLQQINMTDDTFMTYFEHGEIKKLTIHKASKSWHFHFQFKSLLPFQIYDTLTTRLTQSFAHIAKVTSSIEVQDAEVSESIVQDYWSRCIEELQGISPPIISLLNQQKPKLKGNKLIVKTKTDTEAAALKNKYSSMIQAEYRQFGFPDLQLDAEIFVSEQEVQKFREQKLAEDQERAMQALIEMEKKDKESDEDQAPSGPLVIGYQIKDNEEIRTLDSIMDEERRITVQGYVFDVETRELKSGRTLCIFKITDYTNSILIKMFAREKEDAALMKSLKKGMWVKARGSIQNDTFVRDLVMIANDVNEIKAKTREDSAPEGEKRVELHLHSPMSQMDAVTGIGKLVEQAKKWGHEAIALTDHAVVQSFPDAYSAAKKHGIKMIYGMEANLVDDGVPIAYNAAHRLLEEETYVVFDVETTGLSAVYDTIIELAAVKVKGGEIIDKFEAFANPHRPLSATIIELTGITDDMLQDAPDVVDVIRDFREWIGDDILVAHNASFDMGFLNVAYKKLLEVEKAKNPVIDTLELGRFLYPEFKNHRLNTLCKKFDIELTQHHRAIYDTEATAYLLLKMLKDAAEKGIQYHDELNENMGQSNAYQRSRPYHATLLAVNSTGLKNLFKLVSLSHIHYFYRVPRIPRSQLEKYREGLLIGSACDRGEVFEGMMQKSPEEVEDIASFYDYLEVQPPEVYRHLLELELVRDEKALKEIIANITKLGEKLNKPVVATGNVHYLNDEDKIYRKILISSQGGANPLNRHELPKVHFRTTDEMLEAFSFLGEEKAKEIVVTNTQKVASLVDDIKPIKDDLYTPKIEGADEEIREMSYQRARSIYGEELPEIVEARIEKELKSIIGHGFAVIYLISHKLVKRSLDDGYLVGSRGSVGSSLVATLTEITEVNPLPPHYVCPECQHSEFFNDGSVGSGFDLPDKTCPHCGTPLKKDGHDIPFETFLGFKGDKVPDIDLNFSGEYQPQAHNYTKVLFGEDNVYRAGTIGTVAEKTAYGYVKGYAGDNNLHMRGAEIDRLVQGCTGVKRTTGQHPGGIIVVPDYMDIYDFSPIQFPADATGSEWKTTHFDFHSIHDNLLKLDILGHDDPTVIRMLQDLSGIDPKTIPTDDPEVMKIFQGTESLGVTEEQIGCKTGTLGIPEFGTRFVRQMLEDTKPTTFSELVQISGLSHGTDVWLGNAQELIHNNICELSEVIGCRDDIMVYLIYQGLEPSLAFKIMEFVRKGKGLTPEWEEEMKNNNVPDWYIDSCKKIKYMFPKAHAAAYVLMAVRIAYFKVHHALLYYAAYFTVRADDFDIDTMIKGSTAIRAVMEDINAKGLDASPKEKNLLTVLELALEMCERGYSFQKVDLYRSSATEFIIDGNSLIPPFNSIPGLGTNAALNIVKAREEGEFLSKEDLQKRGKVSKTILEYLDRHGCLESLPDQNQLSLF
Procedure, shortened: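 Reconstituted B. subtilis holoenzyme (Pol III, beta clamp, SSB, primase) was preincubated with compound at room temperature, then given single-stranded circular M13Gori plus dNTPs and NTPs. EDTA-containing PicoGreen stopped the reaction, and dsDNA product was read by fluorescence.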

[12] = target: Ubiquitin carboxyl-terminal hydrolase 1 (Homo sapiens) (UniProt O94782); test: Inhibitors of USP1/UAF1: Pilot qHTS (AID 504865); note: potency is the fitted concentration of half-maximal effect; nearly all actives have a fitted effect of over 35% in size
Sequence of Ubiquitin carboxyl-terminal hydrolase 1 (Homo sapiens) (O94782 whole entry, looked up): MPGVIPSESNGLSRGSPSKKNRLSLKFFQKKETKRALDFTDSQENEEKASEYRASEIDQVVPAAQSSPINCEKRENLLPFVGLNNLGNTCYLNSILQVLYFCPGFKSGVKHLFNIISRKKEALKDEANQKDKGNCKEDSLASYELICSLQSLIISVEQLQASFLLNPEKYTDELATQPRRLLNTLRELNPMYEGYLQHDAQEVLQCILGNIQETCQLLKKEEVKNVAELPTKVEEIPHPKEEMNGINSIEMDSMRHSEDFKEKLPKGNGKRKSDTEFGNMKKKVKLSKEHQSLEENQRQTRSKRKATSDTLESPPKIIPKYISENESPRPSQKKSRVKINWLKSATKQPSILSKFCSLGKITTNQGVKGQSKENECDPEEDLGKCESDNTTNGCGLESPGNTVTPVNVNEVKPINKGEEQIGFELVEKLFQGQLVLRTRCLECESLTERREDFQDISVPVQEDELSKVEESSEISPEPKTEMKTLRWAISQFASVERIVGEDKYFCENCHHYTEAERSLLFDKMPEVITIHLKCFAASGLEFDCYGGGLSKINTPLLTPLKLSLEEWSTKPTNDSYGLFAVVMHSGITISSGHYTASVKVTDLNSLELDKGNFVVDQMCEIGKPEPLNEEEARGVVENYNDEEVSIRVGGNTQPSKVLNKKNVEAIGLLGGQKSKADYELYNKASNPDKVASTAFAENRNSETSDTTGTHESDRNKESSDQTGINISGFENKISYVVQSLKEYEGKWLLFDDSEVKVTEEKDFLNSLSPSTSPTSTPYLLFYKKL
Procedure, shortened: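 USP1/UAF1 complex (1nM) preincubated with compound 15 min at room temperature, then Ub-Rho substrate (150nM final) added. Fluorescence read kinetically at 480/540 nm, 6 reads every 60 seconds. Buffer: 50mM HEPES pH 7.8, 0.5mM EDTA, 0.1 mg/ml BSA, 1mM TCEP, 0.01% Tween-20.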

[13] = HTS Assay for Allosteric Antagonists of the Human D2 Dopamine Receptor: Hit Validation in HTRF (AID 624455);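 note: stable D1 dopamine receptor cell line scored for blocking the D1 response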
Procedure, shortened: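 Inhibition of the D1-mediated response is measured by HTRF in cells that stably express the D1 dopamine receptor. Compounds reaching this step are hits from calcium-flux antagonism testing at EC80 dopamine in inducible Hek293 Trex D2 cells.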

[14] = target: Arylsulfatase A (Homo sapiens) (UniProt P15289); test: qHTS screen for enhancers of Arylsulfatase A (ASA1): LOPAC Validation Assay (AID 720538); note: potency is the fitted concentration of half-maximal effect
Procedure, shortened: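 SV40-transformed skin fibroblasts from an MLD patient (ASA-I179S) were treated with compounds for 48h at 37 degree C, then lysed with 0.5mM pNCS final substrate for 14h at room temperature; NaOH stop, fluorescence read (Ex=525 nm; Em=598 nm).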

[15] = target: Flap endonuclease 1 (Homo sapiens) (UniProt P39748); test: qHTS Validation Assay for the Inhibitors of Human Flap endonuclease 1 (FEN1) (AID 488816)
Sequence of Flap endonuclease 1 (Homo sapiens) (P39748 whole entry, looked up): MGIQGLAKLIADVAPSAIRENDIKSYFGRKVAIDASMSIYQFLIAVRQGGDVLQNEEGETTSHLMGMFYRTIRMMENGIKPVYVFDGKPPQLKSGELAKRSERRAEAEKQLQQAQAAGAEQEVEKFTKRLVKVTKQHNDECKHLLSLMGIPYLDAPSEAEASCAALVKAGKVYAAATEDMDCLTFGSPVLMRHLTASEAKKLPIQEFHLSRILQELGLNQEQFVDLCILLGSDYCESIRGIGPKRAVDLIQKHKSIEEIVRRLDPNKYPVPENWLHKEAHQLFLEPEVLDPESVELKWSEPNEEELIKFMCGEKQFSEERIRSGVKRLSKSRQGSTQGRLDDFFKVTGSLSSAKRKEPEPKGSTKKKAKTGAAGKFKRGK
Procedure, shortened: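 Enzyme reagent 10 nM; cpds pinned; 15 min RT preinc.; substrate 50 nM final; reads t=0 and 15 min; no-enzyme buffer wells as neg. control; normalized data, 4-parameter Hill fit.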

[16] = target: Chromobox protein homolog 1 (Homo sapiens) (UniProt P83916); test: qHTS Validation Assay for Inhibitors of HP1-beta Chromodomain Interactions with Methylated Histone Tails (AID 488953);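 note: loss of AlphaScreen luminescence from HP1-beta binding biotinylated H3K9me3 peptide; nearly all actives have a fitted effect of over 50% in size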
Sequence of Chromobox protein homolog 1 (Homo sapiens) (P83916 whole entry, looked up): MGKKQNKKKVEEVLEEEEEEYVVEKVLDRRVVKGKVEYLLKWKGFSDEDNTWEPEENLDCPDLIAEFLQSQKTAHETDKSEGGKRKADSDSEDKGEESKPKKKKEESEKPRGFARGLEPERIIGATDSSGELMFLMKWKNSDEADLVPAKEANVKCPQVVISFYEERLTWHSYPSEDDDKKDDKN
Procedure, shortened: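 Disruption of preformed HP1-beta:H3K9me3 peptide complexes (both 50 nM, PBS pH 7.4 with 0.01% Tween-20) is measured by AlphaScreen after 30 min compound exposure at room temperature, using streptavidin donor and nickel chelate acceptor beads at 10 ug/mL final.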

[17] = qHTS profiling of the MIPE4 collection as inhibitors of Plasmodium falciparum (DD2) proliferation (AID 743345; call rule not given here); settings: P. falciparum Dd2 in erythrocytes, SYBR Green DNA, 72 h; at 28.5 µM (top of the series) unless noted
Procedure, shortened: (§1)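 Parasite DNA was quantified by SYBR Green I fluorescence (ex 485, em 535 nm) after overnight lysis in saponin/Triton buffer at room temperature. Cultures at 0.3% parasitemia and 2.5% hematocrit were first exposed to compound for 72 h at 37 C; signals were normalised to artemisinin (0.29 uM) and vehicle wells.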

[18] = qHTS profiling of the MIPE4 collection as inhibitors of Plasmodium falciparum (HB3) proliferation (AID 743347; call rule not given here); settings: P. falciparum HB3 in erythrocytes, SYBR Green DNA, 72 h; at 28.5 µM (top of the series) unless noted
Procedure, shortened: as §1

Nc1ncnc2c1nc(Sc1ccc(Cl)cc1)n2[C@H]1OC2COP(=O)(O)O[C@@H]2C1O (some centres undefined)
inactive: outcome [1] | Potency [2] | Potency [3] | Potency [4] | Potency [5]

COc1ccccc1N1CCN(CCCNc2c(C)c(=O)n(C)c(=O)n2C)CC1
inactive: outcome [6] | outcome [7] | Potency [8] | Potency [2] | Potency [3] | Potency [4] | Potency [5]

O=c1onc2cnc3ccccc3n12
inactive: outcome [6] | outcome [7] | Potency [8] | Potency [2] | Potency [3] | Potency [4] | Potency [5]

O=C1NC(=O)/C(=C/c2ccc3c(c2)OC(F)(F)O3)S1
inactive: outcome [1] | Potency [2] | Potency [3] | Potency [4] | Potency [5]

NCC(O)C1CCCCCCC1 (centres undefined)
inactive: outcome [1] | Potency [2] | Potency [3] | Potency [4] | Potency [5]

O=[N+]([O-])c1ccc(CSc2ncnc3c2ncn3[C@@H]2O[C@H](CO)[C@@H](O)[C@H]2O)cc1
inactive: outcome [1] | Potency [2] | Potency [3] | Potency [4] | Potency [5]

Nc1ncnc2c1ncn2[C@@H]1O[C@H](COP(=O)(O)CP(=O)(O)OP(=O)(O)O)[C@@H](O)[C@H]1O
inactive: Potency [9] | outcome [1] | Potency [2] | Potency [3] | Potency [4] | Potency [5]

CNC(=O)[C@H]1O[C@@H](n2cnc3c(NCc4ccc(N)cc4)ncnc32)[C@H](O)[C@@H]1O
inactive: outcome [1] | Potency [2] | Potency [3] | Potency [4] | Potency [5]

Cc1nc2sccn2c(=O)c1CCN1CCC(=C(c2ccccc2)c2ccc(F)cc2)CC1
inactive: outcome [1] | Potency [2] | Potency [3] | Potency [4] | Potency [5]

CN(CC[C@@H](Oc1ccc(C(F)(F)F)cc1)c1ccccc1)CC(=O)O
inactive: outcome [1] | Potency [2] | Potency [3] | Potency [4] | Potency [5]

NCCCS(=O)(=O)O
inactive: outcome [6] | outcome [7] | Potency [8] | Potency [2] | Potency [3] | Potency [4] | Potency [5]

N.N.N.N.N.N.N.N.N.N.N.N.N.N.O.O.[Ru+4].[Ru+5].[Ru+5]
inactive: outcome [1] | outcome [13] | Potency [2] | Potency [3] | Potency [4] | Potency [5]
active: Potency [10] 14.7 µM | Potency [11] 16.8 µM | Potency [12] 44.7 µM | Potency [14] 12 µM

CSc1nc(N)c2ncn([C@@H]3O[C@H](COP(=O)(O)OP(=O)(O)O)C(O)[C@H]3O)c2n1 (some centres undefined)
inactive: outcome [1] | Potency [2] | Potency [3] | Potency [4] | Potency [5]

Nc1nc(Nc2ccccc2)nc2c1ncn2[C@@H]1O[C@H](CO)[C@@H](O)[C@H]1O
inactive: outcome [1] | Potency [2] | Potency [3] | Potency [4] | Potency [5]

CCCC1(C)C(C#N)(C#N)C1(C#N)C#N
inactive: outcome [1] | Potency [2] | Potency [3] | Potency [4] | Potency [5]

O=C(Nc1cccc(C(=O)Nc2ccc(S(=O)(=O)O)c3cc(S(=O)(=O)O)cc(S(=O)(=O)O)c23)c1)Nc1cccc(C(=O)Nc2ccc(S(=O)(=O)O)c3cc(S(=O)(=O)O)cc(S(=O)(=O)O)c23)c1
inactive: outcome [6] | outcome [7] | Potency [8] | Potency [2] | Potency [3] | Potency [4] | Potency [5]

O=c1cc(-c2ccccc2F)[nH]c2cc3c(cc12)OCO3
inactive: outcome [1] | Potency [2] | Potency [3] | Potency [4] | Potency [5]

NC(N)=NC(N)=Nc1cccc(Cl)c1
inactive: outcome [6] | outcome [7] | Potency [8] | Potency [2] | Potency [3] | Potency [4] | Potency [5]

Fc1cccc(/C=N/N=C/c2cccc(F)c2)c1
inactive: outcome [1] | Potency [2] | Potency [3] | Potency [4] | Potency [5]

C=CC(=O)c1ccc(CCCCCC)cc1
inactive: outcome [1] | Potency [2] | Potency [3] | Potency [4] | Potency [5]

N[C@@H](CCC(=O)N[C@H](CSN=O)C(=O)NCC(=O)O)C(=O)O
inactive: outcome [1] | Potency [2] | Potency [3] | Potency [4] | Potency [5]

CN[C@H](CC(C)C)C(=O)N[C@H]1C(=O)N[C@@H](CC(N)=O)C(=O)N[C@@H]2C(=O)N[C@H]3C(=O)N[C@H](C(=O)N[C@H](C(=O)O)c4cc(O)cc(O)c4-c4cc3ccc4O)[C@H](O)c3ccc(c(Cl)c3)Oc3cc2cc(c3O[C@@H]2O[C@H](CO)[C@@H](O)[C@H](O)[C@@H]2O[C@H]2C[C@](C)(N)[C@H](O)[C@H](C)O2)Oc2ccc(cc2Cl)[C@H]1O
104%: parasite growth remaining, % of DMSO control (lower = more inhibition) [17]
704%: growth, % of control [18]
inactive: Potency [15] | Potency [16] | outcome [1] | Potency [2] | Potency [3] | Potency [4] | Potency [5]

O=C(O)CCC/C=C\C[C@@H]1[C@@H](/C=C/[C@H](O)C2Cc3ccccc3C2)[C@@H](F)C[C@@H]1O
inactive: outcome [1] | Potency [2] | Potency [3] | Potency [4] | Potency [5]

COc1ccc2c(c1)CCC1C2CC[C@@]2(C)C1CC[C@@H]2NCCCCCCN1C(=O)CCC1=O (some centres undefined)
inactive: outcome [1] | Potency [2] | Potency [3] | Potency [4] | Potency [5]

COc1cc(CNC(=O)CCCCCCC(C)C)ccc1O
inactive: outcome [6] | outcome [7] | Potency [8] | Potency [2] | Potency [3] | Potency [4] | Potency [5]

C[C@H](Cc1ccccc1)Nc1ncnc2c1ncn2[C@@H]1O[C@H](CO)[C@@H](O)[C@H]1O
inactive: outcome [1] | Potency [2] | Potency [3] | Potency [4] | Potency [5]

CN1CCc2cc(Cl)c(O)cc2[C@@H](c2ccccc2)C1
inactive: outcome [1] | Potency [2] | Potency [3] | Potency [4] | Potency [5]

c1ccc2c(c1)CC(N1CCN(c3cccc4c3OCCO4)CC1)C2
inactive: outcome [6] | outcome [7] | Potency [8] | Potency [2] | Potency [3] | Potency [4] | Potency [5]
